High-throughput results: PubChem, several laboratories
Rows were chosen to be rich in hits. Some 1.1% of all compounds tested hit in one or more screens of this group.
DSG3 Ab inh: inhibitors of pemphigus antibody binding to DSG3, primary screen, biochemical, bead-based, flow cytometry, scFv-GFP. Desmoglein-3 (Homo sapiens), P32926. DSG3-coupled beads, scFv-anti-DSG3-GFP binding; hits give low values. binding (percent of control), % at 10 µM. 310,000 compounds, 0.48% hits;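 active means binding more than 3 SD below its plate's average and above zero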;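 further: hits lower antibody fragment binding to DSG3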
AI-2 QS modul: Vibrio harveyi AI-2 quorum sensing modulators, primary screen, JMH597 strain, luminescence/OD600 ratio; Vibrio harveyi JMH597 AI-2 luminescence/OD600 ratio, 9 h; hits give low values; strain lacks LuxN and CqsS sensors; 0 = neutral-control median; activity change, % at 7.5 µM; 300,000 compounds, 0.4% hits; AID 2094, 2009; in the data active means activity change below about -75%, passing the limit was not always enough;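 further: luminescence divided by OD600 gain over 9 h not by final OD600 alone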
NTR1 ag: agonists of human NTR1, primary screen, imaging, U2OS cells, beta-arrestin-GFP, high content; NTR1-U2OS beta-arrestin-GFP spot imaging, agonist mode; Neurotensin receptor type 1 (Homo sapiens), P30989; 330,000 compounds, 0.17% hits; activation, % at 20 µM; AID 493036, 2011;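 active means activation at or above 40% of the spot to cytoplasm intensity ratio, with at least 20 cells analyzed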
VLA-4 inh: inhibition in human VLA-4 binding assay, primary screen, VLA-4 allosteric modulator project, MLPCN library, flow cytometry, VLA-4 expressing cells. Integrin alpha-4 (Homo sapiens), P13612. ligand binding flow cytometry. inhibition, % (about 7 µM as worked out from the volumes in the protocol). 330,000 compounds, 0.2% hits; in the data active means inhibition above about 50%
Target sequence (P13612 whole entry, looked up): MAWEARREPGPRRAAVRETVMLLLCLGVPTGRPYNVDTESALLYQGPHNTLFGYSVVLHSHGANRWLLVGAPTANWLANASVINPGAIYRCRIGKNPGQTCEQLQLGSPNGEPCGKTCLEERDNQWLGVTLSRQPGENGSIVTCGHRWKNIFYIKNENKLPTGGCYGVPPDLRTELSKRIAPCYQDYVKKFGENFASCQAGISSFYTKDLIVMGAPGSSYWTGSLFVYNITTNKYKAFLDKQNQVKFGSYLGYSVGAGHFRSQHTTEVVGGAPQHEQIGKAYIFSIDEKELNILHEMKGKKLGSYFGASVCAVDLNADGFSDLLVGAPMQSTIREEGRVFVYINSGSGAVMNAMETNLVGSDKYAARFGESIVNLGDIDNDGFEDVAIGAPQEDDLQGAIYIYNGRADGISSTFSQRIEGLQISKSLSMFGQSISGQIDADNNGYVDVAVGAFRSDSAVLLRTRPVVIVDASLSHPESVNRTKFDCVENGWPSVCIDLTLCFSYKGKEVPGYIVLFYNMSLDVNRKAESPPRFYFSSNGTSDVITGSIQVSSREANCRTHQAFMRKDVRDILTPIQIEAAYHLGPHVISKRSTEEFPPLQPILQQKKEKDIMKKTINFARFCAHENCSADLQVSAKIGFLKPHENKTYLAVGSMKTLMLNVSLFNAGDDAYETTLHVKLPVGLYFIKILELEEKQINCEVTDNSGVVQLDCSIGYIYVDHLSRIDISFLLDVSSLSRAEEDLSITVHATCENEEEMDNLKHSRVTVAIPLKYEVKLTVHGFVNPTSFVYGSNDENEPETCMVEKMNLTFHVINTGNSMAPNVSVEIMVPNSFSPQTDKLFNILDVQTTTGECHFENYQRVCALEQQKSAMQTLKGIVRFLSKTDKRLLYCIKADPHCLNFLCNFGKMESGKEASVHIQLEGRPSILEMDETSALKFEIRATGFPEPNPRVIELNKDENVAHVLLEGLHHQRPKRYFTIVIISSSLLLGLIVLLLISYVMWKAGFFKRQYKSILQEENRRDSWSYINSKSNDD
Numbers stand for hits; 0 = inactive; - = not tested or not shown.

SMILES | DSG3 Ab inh | AI-2 QS modul | NTR1 ag | VLA-4 inh
Oc1ccccc1N=Nc1nc(-c2ccccc2)c(-c2ccccc2)[nH]1 | 0 | 0 | 0 | 90.3
COc1cc(/C=N/NC(=S)NCC2CCCO2)cc(OC)c1OC (stereo unspecified) | 84.4 | 0 | 0 | 0
Cc1oc(-c2ccccc2F)nc1CS(=O)CC(=O)NCc1ccc(Cl)cc1 (stereo unspecified) | -12 | 0 | 0 | 0
C#CCn1c2ccccc2c2nc3ccccc3nc21 | 82 | 0 | 0 | 0
Cc1ccc(-n2ncc3c(=O)[nH]c(SCC(=O)N4CCN(c5ccccc5)CC4)nc32)cc1 | -32.3 | 0 | 0 | 0
NS(=O)(=O)c1ccc(CNC(=O)/C=C/c2ccco2)cc1 | 0 | 0 | 0 | 0
CC(C)(C)c1ccc(C(=O)NCc2ccc(Cl)cc2)cc1 | 0 | 0 | 0 | 0
O=C(CCN1C(=O)/C(=C/c2ccc(F)cc2)SC1=S)NNC(=O)c1cccnc1 | 88 | 0 | 0 | 0
Cc1ccc(C)c(OCC(=O)N2CCN(c3ncccn3)CC2)c1 | 0 | - | 0 | 0
COc1ccccc1-c1cn[nH]c1-c1ccc(O)cc1O | 0 | 0 | 0 | 0
COc1ccc(NS(=O)(=O)c2ccc3oc(SC4CCOC4=O)nc3c2)cc1 (stereo unspecified) | 0 | 0 | 68 | 0
CCOC(=O)CN(c1sc(C)c(C)c1C(=O)OCC)S(=O)(=O)c1ccc(C)cc1 | 0 | - | - | -
O=C1C[C@@H]2c3c(cccc3CN1Cc1ccccc1Br)C[C@@H](O)[C@H]2O | 0 | - | - | -
COc1cccc(C(=O)Nc2nnc(-c3cccs3)o2)c1 | 0 | -84.0 | 0 | 0
O=S(=O)(N/N=C\C=C\c1ccccc1)c1ccc(Br)cc1 | 0 | -92.5 | 0 | 0
Cc1nn(Cc2ccccc2)c(Cl)c1/C=N/NC(=O)CNc1cccc(C(F)(F)F)c1 | 0 | 0 | 0 | 0
CC1Cc2cc(S(=O)(=O)N3CCN(c4ccccc4)CC3)ccc2N1C(=O)C1CC1 (stereo unspecified) | 0 | 0 | 0 | 0
COc1ccc(Cc2nc(-c3ccc(Br)cc3)no2)cc1 | 0 | -76.0 | 0 | 0
O=S(=O)(c1ccc(Cl)cc1)N1CCN(C(=S)Nc2ccccc2F)CC1 | 0 | 0 | 0 | 0
Nc1nc(SCC(=O)c2ccc([N+](=O)[O-])cc2)n[nH]1 | 0 | 0 | 0 | 0
O=C(CSc1nc2ccccc2n1CCc1ccccc1)c1ccc(O)c(O)c1 | 72 | - | - | -
O=C(CN1C(=O)NC2(CCc3ccccc32)C1=O)NCC(=O)Nc1ccc(F)cc1 (stereo unspecified) | 0 | - | 0 | 0
CNC(=O)CSc1nc2cc(S(=O)(=O)Nc3ccc(OC)cc3)ccc2o1 | -4.7 | 0 | 0 | 0
Cc1cc(C)n(-c2nc3ccccc3nc2N2CCN(S(=O)(=O)c3ccc4ccccc4c3)CC2)n1 | 88.8 | 0 | 0 | 0
CC1NC(=O)COC1c1ccccc1 (stereo unspecified) | 0 | - | - | -
SMILES | DSG3 Ab inh | AI-2 QS modul | NTR1 ag | VLA-4 inh
Cc1cccc(C(=O)NNC(=O)c2ccc3ccccc3c2)c1 | 0 | - | - | -
CCOC(=O)/C=C/C(=O)Nc1nccs1 | 0 | -90.5 | 0 | 0
Cc1ccc(C)c(N2CCN(C(=O)C3CCCN(c4ncnc5c4nc4n5CCCCC4)C3)CC2)c1 (stereo unspecified) | 0 | 0 | 0 | 0
Cc1cc2ccccc2n1CCNC(=O)c1cccs1 | 61.3 | 0 | 0 | 0
O=C(Nc1nc2cc3c(cc2s1)OCCO3)c1ccc(N2C(=O)CCC2=O)cc1 | 81.1 | 0 | 0 | 0
COc1ccc(Nc2nc3c(C)cccn3c(=O)c2C=NCc2ccccc2)cc1 | 70 | 0 | 0 | 0
CCOC(=O)N/N=C/c1cn(CCCOc2ccc(C)cc2)c2ccccc12 | -31.3 | 0 | 0 | 0
COc1cccc(-c2ncc3ccccc3c2COC(=O)c2ccco2)c1 | 0 | - | 0 | 0
NC(=O)c1ccsc1NC(=O)COC(=O)c1cnccn1 | 80 | - | 0 | 0
CSCCC(NC(=O)C12CC3CC(CC(C3)C1)C2)C(=O)OCC(=O)c1ccc(C)cc1 (stereo unspecified) | 52.9 | 0 | 0 | 0
CC(=O)Nc1ccc(NC(=O)Cn2cc3c(n2)CCC(C)C3)cc1 (stereo unspecified) | - | 0 | - | -
O=C(CN1CCN(c2ccccc2O)CC1)Nc1ccc([N+](=O)[O-])cc1Br | 94.5 | 0 | 0 | 0
O=C(O)COc1ccc(/C=N/NC(=O)c2ccc(-c3csc(Nc4ccc(Cl)cc4)n3)cc2)cc1 | 31 | 0 | - | -
CCOC(=O)C1=CN(Cc2ccco2)S(=O)(=O)N(C)C1c1ccc2ccccc2c1 (stereo unspecified) | 0 | - | 0 | -
CN1C(C(=O)NCc2cccc(Br)c2)CC2Cn3c(nc4cc5ccccc5cc43)C21 (stereo unspecified) | 91 | 0 | 0 | -
COC(=O)c1ccc(NC(=O)c2cc(-c3ccccn3)nc3ccccc23)cc1 | 4.9 | 0 | 0 | 0
COc1cccc(COc2cc3ccccc3nc2C)c1 | 0 | -89.1 | 0 | 0
CCCN(C(=O)c1cccs1)c1nnc(-c2ccncc2)s1 | 78 | 0 | 0 | 0
COC(=O)c1cc(C(=O)OCC(=O)NC(=O)c2ccccc2)cc([N+](=O)[O-])c1 | 0 | 0 | 0 | 0
O=C(OCC(=O)C12CC3CC(CC(C3)C1)C2)c1ccccc1O | 70 | - | 0 | 0
Cc1ncc(CO)c(/C=N/NC(=S)Nc2ccc(Cl)c(Cl)c2)c1O | 0 | -210.0 | 0 | 0
Cc1ccccc1NC(=S)NC(=O)C1CCCCC1 | - | 0 | 0 | 0
C[C@H](CO)N1C[C@H](C)[C@@H](CN(C)Cc2ccc(Cl)c(Cl)c2)Oc2c(NS(=O)(=O)c3cccs3)cccc2C1=O | 0 | - | 0 | 0
Cc1ccc(/C=N/Nc2ccc(C(=O)O)cc2)s1 | - | -94.7 | 0 | 0
CCC1CCCCN1C(=O)c1ccc(OC)c(OC2CCN(C(C)C)CC2)c1 (stereo unspecified) | 0 | 0 | 0 | 0
SMILES | DSG3 Ab inh | AI-2 QS modul | NTR1 ag | VLA-4 inh
COc1ccc(CCNC(=O)C2CCCN(S(=O)(=O)N3CCCCCC3)C2)cc1OC (stereo unspecified) | 0 | 0 | 0 | 0
COc1ccc(NC(=O)CSc2nc3c([nH]c4ccccc43)c(=O)n2C)c(OC)c1 | 49 | 0 | 0 | 0
COc1cccc(NC(=O)COc2ncnc3sc(C)c(C)c23)c1 | 0 | -76.4 | 0 | 0
Cc1ccc(NC(=O)NNC(=O)C2CCN(Cc3ccc(F)cc3Cl)CC2)cc1 | 50.1 | 0 | 0 | 0
Cc1cc(/C=C(\C#N)C(=O)OCC(=O)N(C)c2c(N)n(Cc3ccccc3)c(=O)[nH]c2=O)c(C)n1CC(C)C | 0 | - | - | -
N/C(=N\OC(=O)COc1ccc(Br)cc1)c1cccnc1 | 0 | 0 | 0 | 0
CC(C)NS(=O)(=O)c1ccc(NC(=O)Cc2ccsc2)cc1 | 0 | 0 | 0 | 0
CC(C)CCN1CCC[C@]2(N[C@H](c3ccc(C(F)(F)F)cc3)[C@@H]3C(=O)N(Cc4ccccc4)C(=O)[C@@H]32)C1=O | 0 | - | - | -
